Laboratory results reported in PubChem BioAssay AID2314 (National Center for Advancing Translational Sciences (NCATS), 2010).
About 37,000 (12%) of roughly 300,000 compounds were called active. The sample holds actives, similar compounds and a random draw of the others, so the mix is not that of the screen. No stated cut-off is given here; in the data, active means max response mostly above about 13% (no sharp cut-off); inactive means mostly below about 14%.

experiment: Cycloheximide Counterscreen for Small Molecule Inhibitors of Shiga Toxin; conditions: cell reporter, cycloheximide protein synthesis inhibition counterscreen; active compounds read high; further: read at 38.3 µM for the half of the compounds with a filed dose; 0% is about no effect

Row | Structure (SMILES) | max response
1 | O=C(COc1ccc2c3c(c(=O)oc2c1)CCC3)NC1CCCCC1 | 1.97% (inactive)
2 | CC(=O)Nc1ccccc1C(=O)OCC(=O)c1cccc2ccccc12 | 7.37% (inactive)
3 | CCOC(=O)c1nnn2c1nc(N1CCN(c3ccccc3)CC1)c1ccccc12 | -4.05% (inactive)
4 | Cc1cc2ccccn2c1C(=O)c1cccc(F)c1 | -1.02% (inactive)
5 | CCOC(=O)c1oc2ccccc2c1NC(=O)c1cccs1 | -3.1% (inactive)
6 | CN(CCO)S(=O)(=O)c1ccc2c(c1)C(=O)c1cc(S(=O)(=O)N(C)CCO)ccc1-2 | -1.96% (inactive)
7 | O=C(CSc1nc(C2CC2)nc2ccccc12)Nc1cccc(O)c1 | -1.26% (inactive)
8 | O=C(c1cn(-c2ccccc2)nc1-c1cc2ccccc2oc1=O)N1CCOCC1 | 6.82% (inactive)
9 | Cc1cc(=O)n2[nH]c(-c3cccc(Cl)c3)cc2n1 | 6.54% (inactive)
10 | Cc1ccnc(NC(=O)c2ccc(NC(=O)c3ccco3)cc2)c1 | 36.1% (active)
11 | Cc1ccc(S(=O)(=O)N[C@@H](Cc2ccccc2)C(=O)N2CCC(C(=O)N[C@H](C(=O)O)C(C)O)CC2)cc1 (stereo partly drawn) | -0.605% (inactive)
12 | O=C(c1c(F)cccc1Cl)N1CCN(S(=O)(=O)c2ccc3c(c2)OCCCO3)CC1 | -1.76% (inactive)
13 | COc1ccc(C(CNC(=O)c2cc3c(s2)CCCC3)N2CCOCC2)cc1 (stereo not drawn) | 5.2% (inactive)
14 | CCn1c(SCCC(C)C)nnc1-c1c[nH]c2ccccc12 | -5.75% (inactive)
15 | CN(C(=O)COc1ccccc1)c1nnc(-c2ccncc2)s1 | -3.07% (inactive)
16 | FC(F)(F)c1nnc2c3ccccc3c(Cl)nn12 | -3.49% (inactive)
17 | O=C(c1ccccc1)c1ccc(OC(=O)N2CCCC2)cc1 | 37.5% (active)
18 | CC1(c2ccc3ccccc3c2)NC(=O)NC1=O (stereo not drawn) | 1.06% (inactive)
19 | O=S(=O)(c1ccccc1)N(Cc1cccc(F)c1)c1ccccc1 | -0.496% (inactive)
20 | CCOc1cc(NC(=O)Nc2ccccc2)c(OCC)cc1NC(=O)CC | -3.19% (inactive)
21 | CCCCNC(=O)c1ccccc1NC(=O)C1=C(C)OCCS1 | 1.86% (inactive)
22 | COc1ccc(-n2nnnc2SCC(=O)c2ccc(OC)c(OC)c2)cc1 | -0.506% (inactive)

Row | Structure (SMILES) | max response
23 | CCOC(=O)C1CCN(C(=O)COc2cc(C)c(Br)c(C)c2)CC1 | -0.76% (inactive)
24 | Cc1ccccc1N1CCN(CC(=O)NCc2ccc(Cl)cc2)CC1 | -1.19% (inactive)
25 | CN1CC(c2ccccc2)C2(COc3ccccc3C2=O)C12C(=O)Nc1ccccc12 (stereo not drawn) | -3.96% (inactive)
26 | O=C1CCCCN1CCCC(=O)N1CCCC(Nc2ccc(F)cc2)C1 (stereo not drawn) | 2.17% (inactive)
27 | O=C(OCc1ccc(Br)cc1)c1cccc(-c2nnc(-c3ccccc3)o2)c1 | 13.9% (inactive)
28 | CC(C)(C)c1cc[n+](-c2[nH]c(=O)sc2/C=N/N=C(\[O-])c2ccccc2)cc1 | 25.7% (active)
29 | O=C(N/N=C/c1ccc([N+](=O)[O-])o1)c1cn(-c2ccccc2)nc1-c1ccc(F)cc1 | 10.8% (inactive)
30 | CN(C)CCn1c(=S)[nH]c2ccc(Cl)cc2c1=O | -5.79% (inactive)
31 | COc1ccc(C(=O)O)cc1S(=O)(=O)NCc1cccnc1 | 1.18% (inactive)
32 | Cc1ccnc(N2C(=O)c3ccc([N+](=O)[O-])cc3C2=O)c1 | -0.576% (inactive)
33 | Cc1ccc2nc(N(CCN(C)C)C(=O)C3=COCCO3)sc2c1 | 30.5% (active)
34 | Cc1cc(-c2n[nH]c(=S)n2-c2ccc(C)c(C)c2)no1 | 10.2% (inactive)
35 | CC(C)NC(=O)C(c1ccc(F)cc1)N(C(=O)CCC(=O)Nc1ccccn1)c1ccccc1F (stereo not drawn) | -2.11% (inactive)
36 | O=C(Nc1ccc(N2CCOCC2)cc1)c1ccc(-c2ccccc2[N+](=O)[O-])o1 | 21.5% (inactive)
37 | Cc1ccc(CSCC2Nc3ccc(C(=O)N4CCN(c5ccc(F)cc5)CC4)cc3NC2=O)cc1 (stereo not drawn) | -5.97% (inactive)
38 | COc1cc(OC)c(C(=O)Nc2ccc(N(C)C)cc2)cc1OC | 40.8% (active)
39 | Cc1nc2cc(NC(=O)Nc3cccc(F)c3)ccc2n1C | 23% (active)
40 | CN(C)/C(CN1CCCCC1)=C1\N=C(c2ccccc2)OC1=O | -3.11% (inactive)
41 | COc1ccc2c(Cl)c(C(=O)NCc3ccco3)sc2c1 | 76.1% (active)
42 | Cc1nc(N2CCC(C)CC2)c2c(C)c(C(=O)Nc3cc(F)ccc3C)sc2n1 | 4.36% (inactive)
43 | COc1ccc(NC(=O)CSc2ccc(-c3ccco3)nn2)c(OC)c1 | 9.5% (inactive)
44 | O=C(O)c1cccc(S(=O)(=O)Nc2ccc(O)cc2Sc2nc3ccccc3s2)c1 | 4.69% (inactive)

Row | Structure (SMILES) | max response
45 | O=C(CN1CCN(C(=S)NC2CCCC2)CC1)Nc1ccc(Oc2ccccc2)cc1 | -0.686% (inactive)
46 | Cc1cc(O)c(C(=O)/C=C/c2c(F)c(F)c(F)c(F)c2F)c(=O)o1 | 35.8% (active)
47 | Cc1cc(C)nc(NC(=O)/C=C/c2ccc(Cl)cc2)n1 | 17.8% (active)
48 | Cc1cccc(NC(=O)C2CCN(C(=O)NC3CCCCC3)CC2)c1 | -6.02% (inactive)
49 | CCC(=O)c1c[nH]c(C(=O)NCC2CCCO2)c1 (stereo not drawn) | -0.953% (inactive)
50 | c1ccc(Nc2nc(-c3ccncc3)cs2)nc1 | 36.4% (active)
51 | CC(C)c1ccc(Cc2nnc(NCCCO)[nH]c2=O)cc1 | 12.2% (inactive)
52 | COc1cc(CN2CCC(n3nccc3NC(=O)CCCc3ccccc3)CC2)ccc1O | -1.56% (inactive)
53 | O=Cc1ccc(Oc2cccc(C(F)(F)F)c2)nc1 | 15% (inactive)
54 | COc1cccc(NC(=S)N(CCc2c(C)[nH]c3ccccc23)Cc2ccco2)c1 | -1.95% (inactive)
55 | Cc1ccc(C(=O)NC(C)c2ccccc2)cc1Br (stereo not drawn) | 12.6% (inactive)
56 | O=C(Nc1ccc(Br)cc1)c1cc(S(=O)(=O)Nc2ccccn2)ccc1Cl | 0.597% (inactive)
57 | C[C@H](NC(=O)C1CC(=O)N(c2ccc3c(c2)OCCO3)C1)C(=O)N1CCC(C(=O)O)CC1 (stereo partly drawn) | 7.17% (inactive)
58 | CCOc1ccc(C(=O)Nc2cc(OC)ccc2OC)cc1 | -3.82% (inactive)
59 | CC(=O)Nc1ccc(NC(=O)c2sc3nc4c(c(-c5ccc(C)cc5)c3c2N)CCC4)cc1 | 0.359% (inactive)
60 | CC(=O)Nc1ccccc1OC(=O)N1CCOCC1 | 11.6% (inactive)
61 | COc1ccc(SC[C@H](Cc2ccccc2)N2CCN(CCc3ccccc3)CCC2=O)cc1 | -4.06% (inactive)
62 | CCOc1ccc(NC(=O)CCNC(=O)c2ccc(Br)cc2)cc1 | 17.2% (inactive)
63 | Cn1nccc1C(=O)NC1CCCc2c1cnn2-c1ccc(F)cc1F (stereo not drawn) | -0.526% (inactive)
64 | Cc1c(OC(C)C(=O)N[C@@H](Cc2ccccc2)C(=O)O)ccc2c3c(c(=O)oc12)CCCC3 (stereo partly drawn) | -2.81% (inactive)
65 | Oc1ccc(/C=N/Nc2ccc(C(F)(F)F)cn2)cc1O | 57.2% (active)
66 | CC1CCN(C(=O)/C(=C\c2ccccc2)NC(=O)c2ccccc2)CC1 | -1.41% (inactive)

Row | Structure (SMILES) | max response
67 | COc1ccc(Nc2nc(Cl)nc(NCc3ccco3)n2)cc1 | 5.68% (inactive)
68 | COc1cccc(CN(C)CC2CCCN(CCc3ccc(Cl)cc3)C2)c1OC (stereo not drawn) | -1.16% (inactive)
69 | CCOCCCN(C)C1CCN(C(=O)c2oc3ccccc3c2NC(=O)Cc2cccc([N+](=O)[O-])c2)CC1 | -8.08% (inactive)
70 | CC(C)(C)c1ccc(C(=O)CSc2ncn[nH]2)cc1 | 37.3% (active)
71 | COc1ccc(CNC(=O)Cc2ccc(-c3ccccc3)cc2)cc1OC | -3.24% (inactive)
72 | CN(Cc1ccccn1)Cc1nc(-c2ccc(Cl)cc2)no1 | 20% (active)
73 | CCN(CC)CCN1C(=O)C(=O)/C(=C(/O)c2ccc(OC)c(OC)c2)C1c1ccccn1 (stereo not drawn) | 17.9% (active)
74 | COc1ccc(C(=O)C[n+]2ccc(C)cc2)cc1 | 0.721% (inactive)
75 | OCCCNc1nccc(-c2cc(Nc3cccc(Cl)c3)ncn2)n1 | 26.9% (active)
76 | CCOc1ccc(CCNC(=O)C(CC)n2nc(C)n3c(cc4sccc43)c2=O)cc1OCC (stereo not drawn) | -1.8% (inactive)
77 | O=C(NCc1cccc(Cl)c1)C1CCC(=O)N(C2CC2)C1 (stereo not drawn) | 0.588% (inactive)
78 | CS(=O)(=O)N(CC(=O)N/N=C/c1ccccn1)c1ccc(Oc2ccccc2)cc1 | 8.35% (inactive)
79 | COc1ccc(-c2cc(=O)oc3cc(OCC(=O)N(C)C4CCS(=O)(=O)C4)ccc23)cc1 (stereo not drawn) | 3.93% (inactive)
80 | CC(=NCc1ccc2c(c1)OCO2)c1c(O)[nH]c(=O)[nH]c1=O | -1.94% (inactive)
81 | Cc1ccc(NC(=O)C2CC(c3ccc(F)cc3)=NO2)cc1 (stereo not drawn) | 4.66% (inactive)
82 | CC(=O)Nc1ccc(S(=O)(=O)Nc2cccc(NC(=O)C(C)(C)C)c2)cc1 | 4.2% (inactive)
83 | Cc1nn(C)c(Cl)c1CN1CCC(Oc2ccc(C(=O)N3CCCC3)cc2)CC1 | 0.779% (inactive)
84 | CC1Cc2ccccc2N1C(=O)CSc1nnc(C2CC2)n1C (stereo not drawn) | -2.64% (inactive)
85 | CCOC(=O)c1ccccc1NC(=O)CC1Nc2ccccc2NC1=O (stereo not drawn) | -6.08% (inactive)
86 | O=c1ccnc(Nc2ccc(Cl)cc2)[nH]1 | 1.06% (inactive)
87 | CSc1ccccc1OCc1cc(C(=O)N2C[C@H]3CC[C@H]2C3)no1 | 45.3% (active)
88 | Cc1csc(NC(=O)CSc2nnc(-c3cccnc3)o2)n1 | -7.35% (inactive)
